# Assay results reported in PubChem BioAssay (NCATS).
# Values joined by “and” are separate entries in the source; they are usually repeats but may differ in a detail not shown here. Identical values can stand only once. Results filed as inconclusive are left out. Where a call stands in place of a potency, no number is given. Active and inactive are the calls of the source. Unless noted, the call rests on the fitted dose curve; in most records, active means well fitted curve in the direction sought with a large enough effect; inconclusive means small, poorly fitted or top-dose-only effect, or another doubt; inactive means no such curve, though single readings can be large; an effect the other way counts as inactive or inconclusive.
# Experiments:
# [1] = target: Alpha-galactosidase A (Homo sapiens) (UniProt P06280); assay: Counterscreen for Glucocerebrosidase Inhibitors: qHTS Assay for Human alpha-Galactosidase at pH 4.5 (AID 992)
# Procedure, shortened: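 Read-out is 4-methylumbelliferone fluorescence (365 nm excitation, 440 nm emission) after a pH 10 NaOH/glycine stop. Reactions held 2 nM enzyme and 80 uM substrate at pH 4.5 for 20 min at room temperature.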
# [2] = target: alpha-glucosidase (Oryza sativa, rice) (UniProt Q653V4); assay: Counterscreen for Glucocerebrosidase Inhibitors: qHTS Assay for Rice alpha-Glucosidase at pH 5.0 (AID 997)
# Procedure, shortened: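 Rice alpha-glucosidase (4 nM final) with 400 uM 4-methylumbelliferyl-alpha-D-glucopyranoside in citrate buffer pH 5.0, 20 min at room temperature, stopped at pH 10; fluorescence 365/440 nm, compounds 0.7 nM–77 uM, AC50 from Hill fits.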
# [3] = Validation of Assay for Modulators of Lamin A Splicing (AID 1459; active means well fitted curve in the direction sought with a large enough effect in the signal ratio; the % refers to the signal ratio;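 further: cells exposed to compound for two days before reading; ratio rise marks activators and ratio drop marks inhibitors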)
# Procedure, shortened: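 Splicing correction read as GFP (500-530 nm) over DsRed2 (575-640 nm) object intensity after 48 h compound exposure of reporter HeLa S3 clones (600 cells/well, 2% FBS medium); ancitabine and cycloheximide titrations, 0.5% DMSO as vehicle.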
# [4] = qHTS Assay for Lipid Storage Modulators (AID 1519; calls by dose curve); settings: Drosophila S3 cells, BODIPY lipid droplet/cell ratio, laser cytometry, cells loaded with oleic acid; for activity change, negative = inhibition: at 57.5 µM (top of the series)
# Procedure, shortened: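 Cells seeded at 5,000 per well were treated with compounds over a concentration series and loaded with oleic acid (400 uM, as added). Lipid droplet fluorescence (488 nm excitation, 500-530 nm channel) was read by laser-scanning cytometry and normalized to 20 uM Triacsin C.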
# [5] = target: DNA repair nuclease/redox regulator APEX1 (Homo sapiens) (UniProt P27695); assay: qHTS Validation Assay for Inhibitors of the Human Apurinic/apyrimidinic Endonuclease 1 (APE1) (AID 1705; further: potency means the concentration at half of the fitted maximal effect;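 on activity change, negative = inhibition: TAMRA fluorescence gain over two minutes as APE1 cuts a quenched THF abasic duplex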)
# Procedure, shortened: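 Activity read as rising fluorescence (598 nm emission, 525 nm excitation) from incision of a TAMRA/BHQ-2 duplex carrying a THF abasic site (50 nM). Compound and enzyme sat 15 min at RT before substrate start; signal change between first and third 60-s reads.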
# [6] = Counterscreen for APE1 Inhibitors: Fluorescent Dye Displacement Validation Assay (AID 1707); further: potency means the concentration at half of the fitted maximal effect
# Procedure, shortened: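 ThO 250 nM + dsDNA 50 nM (THF abasic site, 5'-TAMRA), Tris-HCl pH7.5/50mM NaCl/2 mM MgCl2/0.01% Tween-20; compounds pin-transferred; ex 480/em 540 nm endpoint. Neutral = no compound; no-DNA ThO wells = negative control.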
# [7] = qHTS for differential inhibitors of proliferation of Plasmodium falciparum line GB4 (AID 1816); settings: Potency: Plasmodium falciparum GB4 proliferation inhibition;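 further: parasite growth measured after 72 h incubation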; further: potency means the concentration at half of the fitted maximal effect
# [8] = qHTS for differential inhibitors of proliferation of Plasmodium falciparum line 3D7 (AID 1876); further: potency means the concentration at half of the fitted maximal effect
# [9] = qHTS for differential inhibitors of proliferation of Plasmodium falciparum line 7G8 (AID 1815);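 further: parasite growth measured after three days of incubation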; further: potency means the concentration at half of the fitted maximal effect
# [10] = target: Endonuclease 4 (Escherichia coli (strain K12)) (UniProt P0A6C1); assay: Counterscreen for APE1 Inhibitors: qHTS Validation Assay for Inhibitors of Endonuclease IV (AID 1708); further: potency means the concentration at half of the fitted maximal effect
# Procedure, shortened: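 Cleavage of a quenched abasic-site DNA duplex (50 nM, 5'-TAMRA, 3'-BHQ-2) by 2 nM enzyme is followed as fluorescence increase. Compounds are preincubated with enzyme 15 min at room temperature before substrate addition.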
# [11] = measured here: cell count channel max response
# [12] = measured here: lipid channel max response
# DNA repair nuclease/redox regulator APEX1 (Homo sapiens), sequence (P27695 whole entry, looked up): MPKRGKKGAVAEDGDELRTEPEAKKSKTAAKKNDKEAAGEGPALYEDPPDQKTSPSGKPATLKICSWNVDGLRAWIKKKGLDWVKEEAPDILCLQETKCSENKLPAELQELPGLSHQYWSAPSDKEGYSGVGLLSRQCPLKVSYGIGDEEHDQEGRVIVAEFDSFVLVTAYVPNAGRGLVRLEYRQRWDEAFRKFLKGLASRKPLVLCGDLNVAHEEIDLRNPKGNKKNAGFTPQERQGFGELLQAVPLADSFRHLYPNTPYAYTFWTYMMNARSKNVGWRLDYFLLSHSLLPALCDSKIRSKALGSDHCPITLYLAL
# Alpha-galactosidase A (Homo sapiens), sequence (P06280 whole entry, looked up): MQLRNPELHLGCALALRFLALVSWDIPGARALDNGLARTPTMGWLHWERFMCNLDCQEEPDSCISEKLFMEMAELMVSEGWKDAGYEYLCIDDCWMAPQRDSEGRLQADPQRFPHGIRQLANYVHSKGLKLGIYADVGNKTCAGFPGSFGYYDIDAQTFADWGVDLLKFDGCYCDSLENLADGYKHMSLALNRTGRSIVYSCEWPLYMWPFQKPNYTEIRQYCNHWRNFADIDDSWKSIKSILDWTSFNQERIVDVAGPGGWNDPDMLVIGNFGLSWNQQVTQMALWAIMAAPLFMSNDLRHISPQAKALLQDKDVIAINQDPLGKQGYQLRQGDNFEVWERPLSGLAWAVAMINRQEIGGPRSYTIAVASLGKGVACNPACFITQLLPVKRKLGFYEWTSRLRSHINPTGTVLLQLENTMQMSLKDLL
SMILES,outcome [1],outcome [2],outcome [3],"activity change, negative = inhibition [4]","max response [4, 11]","max response [4, 12]",Potency [5],Potency [6],Potency [7],Potency [8],Potency [9],Potency [10]
O=C(O)Cc1ccc(O)c(O)c1,inactive,inactive,inactive,-0.0553% (inactive),-16.6%,-14.9%,7.94 µM (active),inactive,inactive,inactive,,
CC(=O)NNC(=O)N1Cc2ccccc2Oc2ccc(Cl)cc21,inactive,inactive,inactive,3.63% (inactive) and -0.28% (inactive),-1.09% and 39.5%,4.04% and 30.3%,inactive,inactive,inactive,inactive,,
Nc1ccc(-c2nc3ccc(-c4nc5ccc(N)cc5[nH]4)cc3[nH]2)cc1,,inactive,inactive,-0.707% (inactive),-29.1%,-26.6%,28.2 µM (active),25.1 µM (active),0.891 µM (active),0.355 µM (active),0.794 µM (active),
Nc1ccc(CCNc2ncnc3c2ncn3C2OC(CO)C(O)C2O)cc1 (stereo not given),,,inactive,,,,inactive,inactive,,,,inactive
CNc1cc(NS(=O)(=O)c2ccc(N)cc2)nc(NC)n1,,inactive,inactive,0.422% (inactive),-14.7%,-14.3%,inactive,inactive,inactive,inactive,inactive,
Cc1nc(N=Nc2cc(S(=O)(=O)O)c3cc([N+](=O)[O-])cc(S(=O)(=O)O)c3c2)c(COP(=O)(O)O)c(C=O)c1O,inactive,inactive,inactive,-4.26% (inactive),6.63%,4.35%,2.82 µM (active),10 µM (active),,inactive,,
CCC(=O)N1CCN(C(=O)c2ccccc2)CC1,,inactive,inactive,0.685% (inactive),-9.69%,-7.51%,inactive,inactive,,,,
CC1CCN=C(N)S1 (stereo not given),,,inactive,,,,inactive,inactive,,,inactive,inactive
N#Cc1cc2nc(O)c(O)nc2cc1[N+](=O)[O-],inactive,inactive,inactive,3.63% (inactive) and -0.314% (inactive),13.7% and -35.1%,18.1% and -33.4%,28.2 µM (active),inactive,,inactive,inactive,
N=C(N)SCCN,inactive,inactive,inactive,1.32% (inactive) and 3.68% (inactive),9.1% and -2.48%,12% and 0.318%,,inactive,,,,
Cc1nc(N=Nc2ccc(C(=O)O)cc2)c(COP(=O)(O)O)c(C=O)c1O,inactive,inactive,inactive,-0.137% (inactive),-21.8%,-20.3%,inactive,inactive,inactive,inactive,inactive,
NCCCNCCCCNCCCN,,inactive,inactive,1.21% (inactive),9.8%,13.5%,inactive,inactive,inactive,inactive,inactive,
CCCCS(=N)(=O)CC[C@H](N)C(=O)O (stereo not given in full),,,inactive,,,,inactive,inactive,11.2 µM (active),,12.6 µM (active),inactive
Nc1ncnc2c1ncn2C1CCCO1 (stereo not given),,,inactive,-1.26% (inactive),24.9%,22.8%,,inactive,inactive,inactive,inactive,inactive
N[C@@H](Cc1ccc(F)cc1)C(=O)O,,,inactive,,,,inactive,inactive,14.1 µM (active),11.2 µM (active),12.6 µM (active),inactive
NS(=O)(=O)c1cccc2c1c([N+](=O)[O-])cc1nc(O)c(O)nc12,inactive,inactive,inactive,-1.05% (inactive) and 1.23% (inactive),-22.6% and 10.1%,-22.6% and 7.26%,inactive,inactive,,inactive,,
COC(=O)C1=C(C)NC(C)=C([N+](=O)[O-])C1c1ccccc1C(F)(F)F (stereo not given),,,inactive,,,,inactive,inactive,,,,inactive
CCCCCCCCCCCCCCC[C@H](O)[C@H](N)CO,,inactive,inactive,-9.53% (inactive),-83.5%,-95.1%,inactive,,,inactive,,31.6 µM (active)
NCC(O)c1ccc(O)c(O)c1 (stereo not given),,,inactive,,,,inactive,inactive,,,,inactive
O=c1onc2n1-c1cc(Br)ccc1OC2,,inactive,inactive,3.14% (inactive),64.2%,68.1%,inactive,inactive,inactive,inactive,inactive,
COc1ccc(CCN(C)CCc2ccc(OC)c(OC)c2)cc1OC,,inactive,inactive,-1.77% (inactive) and -1.64% (inactive),7.2% and 26.8%,4.66% and 25.1%,inactive,inactive,,,,
O=C(O)C1CCNCC1,inactive,inactive,inactive,-0.0209% (inactive),11.3%,10%,inactive,inactive,,,,
COc1cc(CNC(=O)CCCCCCC(C)C)ccc1O,,inactive,inactive,0.247% (inactive),14.5%,14.2%,inactive,inactive,,,,
Cn1c(=O)[nH]c2ncn(C)c2c1=O,inactive,inactive,inactive,0.383% (inactive),10.7%,12.8%,inactive,inactive,inactive,inactive,inactive,
NC(=O)CC[C@H](N)C(=O)O,,,inactive,,,,inactive,inactive,inactive,inactive,inactive,inactive
CCCCCCC/C=C\CCCCCCCCC(=O)O,inactive,inactive,inactive,-0.534% (inactive),-11.1%,-10.7%,35.5 µM (active),,inactive,inactive,inactive,
